High-throughput results as filed in PubChem BioAssay.
An excerpt weighted towards active compounds, which were near 3.6% of everything screened.
WT yeast gro inh = growth inhibition of WT strain, primary screen, mitochondrial fusion inhibitor project, WT and mutant strains, chemical genetic; mitochondrial fusion phenotypic screen; 2.1% of 190,000 active; inhibition, % at 10 µM; AID 1362, 2008; in the data active = inhibition above about 58%; tested in S. cerevisiae
HCT116 PTEN-null = growth suppression of PTEN-null HCT116, primary screen, cell-based, CellTiter-Glo. HCT116 PTEN-null viability, 60 h; active compounds read low. viability, % at 10 µM. 1.2% of 140,000 active. AID 827, 2007;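 active = viability at or below a set limit, 4 SD under the median of all tested compounds, cut at about 3.7% in these data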;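 note: PTEN knockout HCT116 line with beta catenin targeted HCT116 as companion control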
HCT116 bCat-KO = primary screen for growth suppressors in beta-catenin knockout HCT116 cells (colon tumor, human); viability, % at 10 µM; 1.5% of 140,000 active; AID 818, 2007; HCT116 beta-catenin knockout viability, CellTiter-Glo, 60 h; active compounds read low;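 active = viability at or under a set limit, the compound median less 4 SD, cut at about 6% in these data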;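 note: 0% = Hyamine 1622 control at 20 µM and 100% = untreated cell control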
DAT uptake mod = changed hDAT dopamine uptake under cocaine IC80, either direction, primary screen, cocaine antagonist project, cell-based, LLC-PK1 hDAT, [14C]-dopamine uptake, MLSMR; Sodium-dependent dopamine transporter (Homo sapiens), Q01959; LLC-PK1 hDAT cells, [14C]-dopamine uptake with cocaine IC80; actives deviate in either direction; B-score at 10 µM; 1.3% of 110,000 active; AID 449768, 2010;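 active = Z score or B-score, a plate-position-corrected score, falls beyond the plate's 99.7% confidence bounds, in either direction; inactive = both scores lie inside the 99.7% bounds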;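 note: scored against the spread of the other compound wells on the same plate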
Target sequence (Q01959 whole entry, looked up): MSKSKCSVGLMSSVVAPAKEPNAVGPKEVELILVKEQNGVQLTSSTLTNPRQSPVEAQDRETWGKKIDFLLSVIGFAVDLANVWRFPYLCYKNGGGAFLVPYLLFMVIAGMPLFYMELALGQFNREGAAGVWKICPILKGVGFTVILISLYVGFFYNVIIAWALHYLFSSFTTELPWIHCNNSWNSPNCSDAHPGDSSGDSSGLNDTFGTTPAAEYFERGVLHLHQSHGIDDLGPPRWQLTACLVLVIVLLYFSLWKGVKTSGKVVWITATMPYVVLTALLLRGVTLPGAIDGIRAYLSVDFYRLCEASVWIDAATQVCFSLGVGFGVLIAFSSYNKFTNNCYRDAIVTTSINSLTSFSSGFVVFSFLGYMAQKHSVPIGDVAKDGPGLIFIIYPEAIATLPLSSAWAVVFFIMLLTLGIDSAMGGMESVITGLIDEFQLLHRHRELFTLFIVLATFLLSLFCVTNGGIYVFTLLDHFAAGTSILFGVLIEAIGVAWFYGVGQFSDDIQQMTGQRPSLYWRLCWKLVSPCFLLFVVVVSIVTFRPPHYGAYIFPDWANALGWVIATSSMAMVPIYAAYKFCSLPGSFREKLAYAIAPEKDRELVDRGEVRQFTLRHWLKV
Numbers without * were called inactive; . = not tested or not shown.

SMILES	WT yeast gro inh	HCT116 PTEN-null	HCT116 bCat-KO	DAT uptake mod
Cn1cc(CN2CCc3ccccc3C2)c2ccccc21	-2	90	88	-0.052
Cc1cccc(-c2ncc(CN3CCCC(CO)(Cc4ccccc4C)C3)cn2)c1 (centres undefined)	60*	.	.	.
O=C(OC(c1ccc(NS(=O)(=O)c2ccccc2)cc1)(C(F)(F)F)C(F)(F)F)c1ccccc1	87*	89	90	.
C=C(C)c1cccc(C(C)(C)NC(=O)NC2CC(C)(C)NC(C)(C)C2)c1	-8	.	.	.
CCc1ccccc1NC(=O)C1C(c2ccccc2)C1(Cl)Cl (centres undefined)	81*	78	83	-0.31
FC(F)(F)c1cc(-c2ccccc2)nc(NCC2CCCO2)n1 (centres undefined)	28	93	91	0.53
O=C(c1cnn2c(C(F)(F)F)cc(-c3ccco3)nc12)N1CCCc2ccccc21	7	86	91	1.9*
O=C(CCCSc1ccccc1)Nc1nc(-c2ccccn2)cs1	69*	.	15	0.063
Cc1nc(S/C(=C/c2ccc(-c3cccc(Cl)c3)o2)C(=O)O)n[nH]1	71*	86	79	.
CSc1nc(-c2ccc(C)cc2)nc(C(Cl)Cl)n1	16	1.1*	1.1*	.
O=C(CSc1nc2ccccc2[nH]1)Nc1nc(-c2cccc(Br)c2)cs1	88*	83	93	.
Cc1ccc(Sc2cnn(-c3ccccc3)c(=O)c2Cl)cc1	76*	45	54	-0.44
CNC(=O)c1ccsc1NC(=O)c1coc2ccccc2c1=O	0	.	.	.
FC(F)(F)c1ccc(Cl)c(N/N=C/c2ccc(N3CCOCC3)s2)c1	58*	78	87	.
COCCN(C(=S)Nc1ccc(C(C)C)cc1)C(C)c1cccs1 (centres undefined)	63*	.	.	.
Cc1cc(CN2CCOCC2)c(O)c(C2(C)CCCCC2)c1	85*	86	80	0.29
O=C(CCCOc1ccc(Cl)cc1Cl)N1CCc2ccccc2C1	80*	95	99	1.4
Nc1c(C(=O)NCCN2CCOCC2)c2nc3ccccc3nc2n1CCc1ccccc1F	2	3.8*	3.6*	1.3
N#C/C(=C\c1c(N2CCOCC2)nc2ccccn2c1=O)S(=O)(=O)c1ccccc1	13	101	97	0.013
CCn1cc(C(=O)NNC(=O)c2ccc(Cl)cc2)c(=O)c2ccc(C)nc21	-3	.	.	.
N#Cc1ccccc1Cn1c(=O)n(C2CCCC2)c(=O)c2ccccc21	11	103	90	0.19
COc1ccc(Cl)cc1C(=O)NC(=S)Nc1cc(-c2nc3ccccc3[nH]2)ccc1C	11	26	66	0.78
CN1CCN(Cc2nc3ccccc3c(=O)n2Cc2nc(-c3cccc([N+](=O)[O-])c3)cs2)CC1	34	.	.	.
O=S(=O)(c1ccc(Cl)c(Cl)c1)c1snnc1-c1ccccc1	84*	1.3*	1.2*	-0.49
CSc1ccc(CN2CCN(Cc3ccc([N+](=O)[O-])cc3)CC2)cc1	36	.	.	.
SMILES	WT yeast gro inh	HCT116 PTEN-null	HCT116 bCat-KO	DAT uptake mod
Cc1ccc(/C=N/N2C(=S)SC(C)(C)C2N(O)C(=O)Nc2ccc([N+](=O)[O-])cc2)cc1 (centres undefined)	3	9	3.7*	0.37
CC1=CC(C)(C)n2c(O)c(C3=NC(=S)NC3=O)c3cc(OC(=O)c4cccc5ccccc45)cc1c32	32	0.9*	1.8*	.
CCOC(=O)c1cccc(NC(=O)C2CCCN(S(=O)(=O)c3c(C)nn(C)c3C)C2)c1 (centres undefined)	1	71	82	3*
COc1ccc(C(=O)COC(=O)CCN2C(=O)C3C4CC(C(Br)C4Br)C3C2=O)cc1 (centres undefined)	11	95	89	-2.3*
CCNC(=S)N/N=C/c1cccc(OCc2c(F)cccc2Cl)c1	69*	62	61	.
O=C(c1ccc(COc2ccc(Cl)cc2)o1)N1CCN(Cc2ccc3c(c2)OCO3)CC1	76*	94	91	0.31
Cc1ccc(C)c(NCc2ccccc2CO)c1	-5	.	.	.
O=C(NC(=S)N1CCN(Cc2ccc3c(c2)OCO3)CC1)c1ccc(Cl)cc1	62*	40	40	.
Nc1c(C(=O)Nc2cccc(Cl)c2Cl)sc2nc(-c3cccnc3)ccc12	1	1.3*	1.5*	.
C=CCn1c(SCC(=O)c2[nH]c(C)c(C(=O)OCC)c2C)nc2scc(-c3ccc(OC)cc3)c2c1=O	-11	1.6*	1.7*	.
CSc1nc2ncc3c(n2n1)CC(C)(C)CC3=O	-2	.	.	.
C=CCc1cccc(/C=N/NC(=O)CNc2cccc3ccccc23)c1O	62*	1.8*	3.2*	.
Cc1cccc(NC(=O)C2(c3cccs3)CCOCC2)n1	-7	92	86	.
CCOC(=O)c1ccc(NC(=O)c2nc[nH]c2C(=O)N(CC)CC)cc1	.	.	.	1.6
CCN(CC)c1ccc(C(=O)OCc2cc(=O)oc3cc(O)ccc23)cc1	-8	0.2*	0.9*	0.069
O=C(CCl)N(c1ccccc1)c1c[nH]c2ccccc12	-3	1.3*	1.9*	0.43
C=CCn1c(COc2ccc3c(c2)CCCC3)nnc1SCC(=O)Nc1cccc(SC)c1	39	78	92	0.31
COCCN(C(=S)Nc1cccc(OC)c1)C(C)c1cccs1 (centres undefined)	44	80	84	.
O=c1c(-c2ccc(Br)cc2)coc2c(CN3CCOCC3)c(O)ccc12	-4	85	81	0.73
O=Cc1cn(CC(=O)Nc2ccc3c(c2)OCO3)c2ccccc12	-4	.	.	.
CCC(CC)=NNc1cccc([N+](=O)[O-])c1	18	85	81	.
CC(=O)c1ccc(NS(=O)(=O)c2ccccc2)cc1	-7	101	89	-0.33
CC(=O)NC(Cc1cccc(F)c1)C(=O)NC1CCN(C(=O)c2ccc(C)cc2)CC1 (centres undefined)	1	.	.	.
N/C(=N\OC(=O)N1c2ccccc2Sc2ccccc21)c1ccccc1	66*	74	78	.
O=c1oc(/C=C/c2ccccc2)nc2sc3c(c12)CCC3	-7	89	86	0.56
SMILES	WT yeast gro inh	HCT116 PTEN-null	HCT116 bCat-KO	DAT uptake mod
O=[N+]([O-])c1cc(Oc2cccnc2)cc([N+](=O)[O-])c1	10	97	89	.
COc1ccc(Cn2c(/C=C/c3ccccc3)nc3ccccc32)cc1	21	53	63	-0.092
Cc1ccc(C2=NC(C)(C)N=C2SCC(=O)Nc2ccc(Cl)cc2)cc1	57	66	62	-7.4*
Cc1cccc(N2C(=O)CC(n3ccnc3)C2=O)c1C (centres undefined)	-3	.	.	.
CCn1c(COc2ccccc2C)nnc1SCC(=O)CC(=O)Nc1ccccc1OC	0	89	89	3.1*
Cc1ccccc1OCc1n[nH]c(=S)n1Cc1ccccc1	73*	91	95	.
C=C(C)[C@@H]1CC=C(CN2CCC(CCOC)(C(=O)OCC)CC2)CC1	4	.	.	.
Cc1ccc(-c2cc(C(F)F)n3ncc(C(=O)N4CCN(c5cccc(C)c5C)CC4)c3n2)cc1	-3	8	3.2*	0.81
O=C(Nc1ccc(Cl)cc1)NC1CCCC1Cc1ccco1 (centres undefined)	-53	2.9*	10	-5.7*
Cc1ccc(C2CC(c3cccs3)=NN2S(=O)(=O)c2ccc(C)cc2)cc1 (centres undefined)	61*	80	81	.
COc1ccc(S(=O)(=O)N2c3ccccc3OCC2C(C)(C)C)cc1 (centres undefined)	77*	.	.	.
